Test results taken from ChEMBL document CHEMBL1961873, “Compounds: GSK PKIS; Assays: Nanosyn kinase panel” (2012).

Tests used:
[1] = biological target: T1, Aurora kinase A (Homo sapiens) (UniProt O14965); conditions: at 1 µM;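 note: values are mean percent inhibition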
T1 sequence (whole entry): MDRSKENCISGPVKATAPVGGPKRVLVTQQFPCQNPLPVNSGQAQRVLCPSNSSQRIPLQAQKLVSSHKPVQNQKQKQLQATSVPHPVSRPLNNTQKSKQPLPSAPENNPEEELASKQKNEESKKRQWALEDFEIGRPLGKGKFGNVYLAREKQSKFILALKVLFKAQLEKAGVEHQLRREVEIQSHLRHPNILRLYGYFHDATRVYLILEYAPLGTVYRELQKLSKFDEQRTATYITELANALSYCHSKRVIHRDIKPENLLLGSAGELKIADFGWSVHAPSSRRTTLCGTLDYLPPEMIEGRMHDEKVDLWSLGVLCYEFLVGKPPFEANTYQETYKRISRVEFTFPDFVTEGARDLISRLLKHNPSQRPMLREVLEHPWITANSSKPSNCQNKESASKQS

[2] = biological target: Aurora kinase B (Homo sapiens) (UniProt Q96GD4); conditions: at 0.1 µM
Sequence of Aurora kinase B (Homo sapiens) (Q96GD4 whole entry): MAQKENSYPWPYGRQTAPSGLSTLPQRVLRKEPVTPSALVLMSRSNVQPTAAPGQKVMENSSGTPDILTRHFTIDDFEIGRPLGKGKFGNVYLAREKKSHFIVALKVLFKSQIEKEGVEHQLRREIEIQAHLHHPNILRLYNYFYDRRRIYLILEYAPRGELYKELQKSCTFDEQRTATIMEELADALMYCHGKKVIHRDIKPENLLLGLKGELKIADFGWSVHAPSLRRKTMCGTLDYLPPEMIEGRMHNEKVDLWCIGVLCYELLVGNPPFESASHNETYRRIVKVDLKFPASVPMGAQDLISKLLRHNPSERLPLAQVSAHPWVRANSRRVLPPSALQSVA

[3] = biological target: Aurora kinase B (Homo sapiens) (UniProt Q96GD4); conditions: at 1 µM
[4] = biological target: T2, Aurora kinase C (Homo sapiens) (UniProt Q9UQB9); conditions: at 0.1 µM
T2 sequence (whole entry): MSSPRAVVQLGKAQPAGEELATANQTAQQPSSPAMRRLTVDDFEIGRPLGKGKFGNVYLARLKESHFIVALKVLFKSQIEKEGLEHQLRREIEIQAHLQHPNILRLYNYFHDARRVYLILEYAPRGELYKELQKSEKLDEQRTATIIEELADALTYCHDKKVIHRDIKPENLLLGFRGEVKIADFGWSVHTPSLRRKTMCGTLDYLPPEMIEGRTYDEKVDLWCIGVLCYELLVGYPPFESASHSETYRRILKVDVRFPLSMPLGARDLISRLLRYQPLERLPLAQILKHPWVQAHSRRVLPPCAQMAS

[5] = biological target: T2, Aurora kinase C (Homo sapiens); conditions: at 1 µM
[6] = biological target: Serine/threonine-protein kinase 10 (Homo sapiens) (UniProt O94804); conditions: at 0.1 µM
Sequence of Serine/threonine-protein kinase 10 (Homo sapiens) (O94804 whole entry, looked up): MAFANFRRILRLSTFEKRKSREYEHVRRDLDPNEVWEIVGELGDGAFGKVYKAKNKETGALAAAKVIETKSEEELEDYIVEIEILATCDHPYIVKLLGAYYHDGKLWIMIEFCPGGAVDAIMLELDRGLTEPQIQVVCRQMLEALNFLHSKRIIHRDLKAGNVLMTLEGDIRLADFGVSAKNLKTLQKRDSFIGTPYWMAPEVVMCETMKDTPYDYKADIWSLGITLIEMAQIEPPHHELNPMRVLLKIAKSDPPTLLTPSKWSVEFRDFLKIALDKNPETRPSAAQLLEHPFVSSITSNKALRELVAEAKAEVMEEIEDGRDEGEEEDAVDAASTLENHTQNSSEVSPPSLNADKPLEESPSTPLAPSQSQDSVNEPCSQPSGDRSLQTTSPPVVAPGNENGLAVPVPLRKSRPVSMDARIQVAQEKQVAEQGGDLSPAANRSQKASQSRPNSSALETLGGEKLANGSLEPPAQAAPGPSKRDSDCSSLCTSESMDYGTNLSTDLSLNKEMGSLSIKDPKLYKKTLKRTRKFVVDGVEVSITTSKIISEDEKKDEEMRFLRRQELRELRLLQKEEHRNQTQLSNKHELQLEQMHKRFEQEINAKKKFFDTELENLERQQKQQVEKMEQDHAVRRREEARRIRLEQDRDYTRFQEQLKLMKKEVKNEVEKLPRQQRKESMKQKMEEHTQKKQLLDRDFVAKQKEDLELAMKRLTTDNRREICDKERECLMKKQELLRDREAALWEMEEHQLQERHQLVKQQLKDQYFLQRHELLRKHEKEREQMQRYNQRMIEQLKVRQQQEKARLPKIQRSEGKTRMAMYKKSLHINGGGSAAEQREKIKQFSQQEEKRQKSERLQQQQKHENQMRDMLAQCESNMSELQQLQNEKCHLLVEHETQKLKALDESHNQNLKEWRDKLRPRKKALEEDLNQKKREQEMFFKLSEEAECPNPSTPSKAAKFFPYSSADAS

[7] = biological target: Serine/threonine-protein kinase 10 (Homo sapiens) (UniProt O94804); conditions: at 1 µM
[8] = biological target: T3, Mitogen-activated protein kinase kinase kinase kinase 2 (Homo sapiens) (UniProt Q12851); conditions: at 0.1 µM
T3 sequence (whole entry): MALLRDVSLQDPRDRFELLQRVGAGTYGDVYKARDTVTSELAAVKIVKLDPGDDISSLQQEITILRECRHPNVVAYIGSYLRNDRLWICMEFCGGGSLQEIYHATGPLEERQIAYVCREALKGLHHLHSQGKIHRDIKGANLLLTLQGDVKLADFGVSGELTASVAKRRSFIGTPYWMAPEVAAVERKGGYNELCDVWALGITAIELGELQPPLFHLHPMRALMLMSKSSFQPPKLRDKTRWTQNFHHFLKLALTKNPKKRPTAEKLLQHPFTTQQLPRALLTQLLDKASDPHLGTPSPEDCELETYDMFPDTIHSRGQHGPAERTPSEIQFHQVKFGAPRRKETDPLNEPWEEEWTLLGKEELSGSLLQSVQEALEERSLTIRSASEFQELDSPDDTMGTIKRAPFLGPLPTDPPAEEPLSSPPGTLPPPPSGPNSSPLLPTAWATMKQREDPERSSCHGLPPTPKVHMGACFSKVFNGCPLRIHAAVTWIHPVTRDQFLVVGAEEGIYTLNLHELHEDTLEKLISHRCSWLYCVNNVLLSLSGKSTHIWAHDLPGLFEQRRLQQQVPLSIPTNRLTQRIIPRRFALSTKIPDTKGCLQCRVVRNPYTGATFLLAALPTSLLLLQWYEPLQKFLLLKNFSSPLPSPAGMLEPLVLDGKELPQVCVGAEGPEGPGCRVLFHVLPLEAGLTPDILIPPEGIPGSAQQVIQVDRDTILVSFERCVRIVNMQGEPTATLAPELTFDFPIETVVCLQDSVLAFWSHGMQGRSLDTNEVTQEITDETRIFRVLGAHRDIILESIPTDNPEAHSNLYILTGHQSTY

[9] = biological target: T3, Mitogen-activated protein kinase kinase kinase kinase 2 (Homo sapiens); conditions: at 1 µM
[10] = biological target: Mitogen-activated protein kinase kinase kinase kinase 4 (Homo sapiens) (UniProt O95819); conditions: at 0.1 µM
Sequence of Mitogen-activated protein kinase kinase kinase kinase 4 (Homo sapiens) (O95819 2-1239 limits assumed): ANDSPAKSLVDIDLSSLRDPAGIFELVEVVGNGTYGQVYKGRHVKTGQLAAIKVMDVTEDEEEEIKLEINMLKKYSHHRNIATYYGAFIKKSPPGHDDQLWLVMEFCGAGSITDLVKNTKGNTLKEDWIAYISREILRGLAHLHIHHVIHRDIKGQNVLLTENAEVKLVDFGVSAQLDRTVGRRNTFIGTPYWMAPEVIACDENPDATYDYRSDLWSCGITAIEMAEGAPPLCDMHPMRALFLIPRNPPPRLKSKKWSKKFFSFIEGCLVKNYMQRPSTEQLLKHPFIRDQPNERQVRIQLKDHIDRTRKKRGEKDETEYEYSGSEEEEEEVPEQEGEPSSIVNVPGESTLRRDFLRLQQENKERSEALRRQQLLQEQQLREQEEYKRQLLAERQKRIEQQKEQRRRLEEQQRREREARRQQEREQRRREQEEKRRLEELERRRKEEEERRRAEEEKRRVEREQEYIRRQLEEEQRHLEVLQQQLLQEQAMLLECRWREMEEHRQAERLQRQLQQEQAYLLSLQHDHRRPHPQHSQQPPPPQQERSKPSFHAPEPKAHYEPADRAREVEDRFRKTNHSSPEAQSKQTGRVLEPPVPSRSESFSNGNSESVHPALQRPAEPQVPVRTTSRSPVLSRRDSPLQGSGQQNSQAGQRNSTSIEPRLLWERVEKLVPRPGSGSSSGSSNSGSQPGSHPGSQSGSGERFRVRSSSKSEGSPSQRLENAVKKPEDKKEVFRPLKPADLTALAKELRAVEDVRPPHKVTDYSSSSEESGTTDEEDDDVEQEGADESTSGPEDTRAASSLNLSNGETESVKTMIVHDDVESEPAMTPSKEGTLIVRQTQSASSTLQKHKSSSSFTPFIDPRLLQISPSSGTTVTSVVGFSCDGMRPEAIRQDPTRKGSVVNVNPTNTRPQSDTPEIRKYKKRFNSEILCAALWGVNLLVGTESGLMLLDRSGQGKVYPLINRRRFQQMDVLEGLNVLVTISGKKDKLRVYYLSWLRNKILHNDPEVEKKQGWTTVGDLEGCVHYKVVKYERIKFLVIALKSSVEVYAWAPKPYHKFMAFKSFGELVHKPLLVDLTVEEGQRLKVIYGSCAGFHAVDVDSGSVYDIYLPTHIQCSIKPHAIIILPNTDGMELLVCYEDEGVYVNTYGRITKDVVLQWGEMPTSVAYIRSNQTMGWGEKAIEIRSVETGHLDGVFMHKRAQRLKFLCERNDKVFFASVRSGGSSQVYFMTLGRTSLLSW

[11] = biological target: Mitogen-activated protein kinase kinase kinase kinase 4 (Homo sapiens) (UniProt O95819); conditions: at 1 µM
[12] = biological target: Dual specificity mitogen-activated protein kinase kinase 1 (Homo sapiens) (UniProt Q02750); conditions: at 0.1 µM
Sequence of Dual specificity mitogen-activated protein kinase kinase 1 (Homo sapiens) (Q02750 whole entry): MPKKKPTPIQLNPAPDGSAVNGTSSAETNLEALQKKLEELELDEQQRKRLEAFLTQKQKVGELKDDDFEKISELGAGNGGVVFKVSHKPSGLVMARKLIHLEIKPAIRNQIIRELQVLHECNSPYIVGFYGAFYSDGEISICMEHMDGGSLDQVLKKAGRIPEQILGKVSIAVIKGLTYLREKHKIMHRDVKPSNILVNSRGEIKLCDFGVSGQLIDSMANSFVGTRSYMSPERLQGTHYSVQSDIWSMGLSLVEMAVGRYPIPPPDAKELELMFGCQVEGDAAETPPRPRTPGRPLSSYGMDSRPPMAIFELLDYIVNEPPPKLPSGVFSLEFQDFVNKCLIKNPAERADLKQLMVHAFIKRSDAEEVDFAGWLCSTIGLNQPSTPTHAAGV

[13] = biological target: Dual specificity mitogen-activated protein kinase kinase 1 (Homo sapiens) (UniProt Q02750); conditions: at 1 µM
[14] = biological target: Misshapen-like kinase 1 (Homo sapiens) (UniProt Q8N4C8); conditions: at 0.1 µM
Sequence of Misshapen-like kinase 1 (Homo sapiens) (Q8N4C8 whole entry, looked up): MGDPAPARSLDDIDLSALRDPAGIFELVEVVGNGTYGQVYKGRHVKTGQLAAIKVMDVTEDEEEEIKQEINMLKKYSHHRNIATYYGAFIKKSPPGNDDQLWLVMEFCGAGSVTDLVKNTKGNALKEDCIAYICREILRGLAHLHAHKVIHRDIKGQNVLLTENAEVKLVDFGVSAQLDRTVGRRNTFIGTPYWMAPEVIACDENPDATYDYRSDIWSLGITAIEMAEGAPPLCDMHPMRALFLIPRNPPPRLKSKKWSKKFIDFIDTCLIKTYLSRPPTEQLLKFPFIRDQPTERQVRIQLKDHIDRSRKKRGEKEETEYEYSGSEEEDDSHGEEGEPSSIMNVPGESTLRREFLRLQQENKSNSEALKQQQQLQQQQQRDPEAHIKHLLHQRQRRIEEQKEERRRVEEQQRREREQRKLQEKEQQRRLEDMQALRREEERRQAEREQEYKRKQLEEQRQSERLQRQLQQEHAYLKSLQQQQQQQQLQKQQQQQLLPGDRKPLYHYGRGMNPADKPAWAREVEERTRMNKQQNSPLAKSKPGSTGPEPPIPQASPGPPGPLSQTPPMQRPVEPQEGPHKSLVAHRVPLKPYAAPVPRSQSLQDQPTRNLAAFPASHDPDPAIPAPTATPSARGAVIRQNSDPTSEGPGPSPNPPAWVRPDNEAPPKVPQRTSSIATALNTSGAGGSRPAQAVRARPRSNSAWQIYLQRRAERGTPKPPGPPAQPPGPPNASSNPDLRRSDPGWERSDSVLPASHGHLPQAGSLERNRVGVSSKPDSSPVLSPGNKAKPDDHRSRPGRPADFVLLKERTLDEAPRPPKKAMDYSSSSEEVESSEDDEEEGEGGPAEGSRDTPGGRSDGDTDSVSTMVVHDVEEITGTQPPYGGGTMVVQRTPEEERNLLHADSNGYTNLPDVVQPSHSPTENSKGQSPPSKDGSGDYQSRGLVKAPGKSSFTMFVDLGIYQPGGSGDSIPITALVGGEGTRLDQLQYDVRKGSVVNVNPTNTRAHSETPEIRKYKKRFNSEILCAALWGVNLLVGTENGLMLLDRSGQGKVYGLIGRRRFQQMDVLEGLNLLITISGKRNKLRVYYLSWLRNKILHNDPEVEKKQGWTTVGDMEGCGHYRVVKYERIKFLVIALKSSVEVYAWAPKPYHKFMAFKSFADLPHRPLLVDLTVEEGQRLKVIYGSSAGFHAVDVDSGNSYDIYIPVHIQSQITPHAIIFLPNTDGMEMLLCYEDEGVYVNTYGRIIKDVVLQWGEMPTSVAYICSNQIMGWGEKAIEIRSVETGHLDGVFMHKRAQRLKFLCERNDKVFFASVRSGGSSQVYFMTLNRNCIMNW

[15] = biological target: Misshapen-like kinase 1 (Homo sapiens) (UniProt Q8N4C8); conditions: at 1 µM
[16] = biological target: T4, Serine/threonine-protein kinase 4 (Homo sapiens) (UniProt Q13043); conditions: at 0.1 µM
T4 sequence (whole entry): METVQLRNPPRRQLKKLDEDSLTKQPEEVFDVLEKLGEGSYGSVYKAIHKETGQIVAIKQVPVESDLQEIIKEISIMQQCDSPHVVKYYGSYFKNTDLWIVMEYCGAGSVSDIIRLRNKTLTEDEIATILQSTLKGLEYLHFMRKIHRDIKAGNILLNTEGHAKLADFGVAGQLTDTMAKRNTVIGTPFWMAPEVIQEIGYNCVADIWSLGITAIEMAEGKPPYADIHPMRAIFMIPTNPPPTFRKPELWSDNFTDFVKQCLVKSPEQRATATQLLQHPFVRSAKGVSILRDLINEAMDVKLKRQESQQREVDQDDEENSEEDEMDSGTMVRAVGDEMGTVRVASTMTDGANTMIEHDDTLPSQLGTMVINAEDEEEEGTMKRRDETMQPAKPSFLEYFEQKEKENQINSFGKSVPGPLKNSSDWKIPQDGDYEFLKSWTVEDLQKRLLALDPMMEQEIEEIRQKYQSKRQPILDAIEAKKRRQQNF

[17] = biological target: T4, Serine/threonine-protein kinase 4 (Homo sapiens); conditions: at 1 µM
[18] = biological target: T5, Serine/threonine-protein kinase 3 (Homo sapiens) (UniProt Q13188); conditions: at 0.1 µM
T5 sequence (whole entry): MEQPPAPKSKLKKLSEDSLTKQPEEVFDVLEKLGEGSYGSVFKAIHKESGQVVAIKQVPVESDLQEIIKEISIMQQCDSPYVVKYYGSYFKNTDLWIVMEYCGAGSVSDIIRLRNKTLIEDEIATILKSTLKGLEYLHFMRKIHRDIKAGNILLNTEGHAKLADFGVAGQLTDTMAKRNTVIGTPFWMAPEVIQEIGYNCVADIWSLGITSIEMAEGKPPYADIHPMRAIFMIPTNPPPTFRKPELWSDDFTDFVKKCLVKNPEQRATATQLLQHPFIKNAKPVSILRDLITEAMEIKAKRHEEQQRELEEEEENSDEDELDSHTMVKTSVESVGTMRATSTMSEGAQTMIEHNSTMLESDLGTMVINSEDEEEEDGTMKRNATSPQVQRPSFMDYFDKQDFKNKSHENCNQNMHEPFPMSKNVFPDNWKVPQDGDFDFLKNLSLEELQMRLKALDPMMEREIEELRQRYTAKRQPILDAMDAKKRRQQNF

[19] = biological target: T5, Serine/threonine-protein kinase 3 (Homo sapiens); conditions: at 1 µM
[20] = biological target: Serine/threonine-protein kinase 26 (Homo sapiens) (UniProt Q9P289); conditions: at 0.1 µM
Sequence of Serine/threonine-protein kinase 26 (Homo sapiens) (Q9P289 2-416 limits assumed): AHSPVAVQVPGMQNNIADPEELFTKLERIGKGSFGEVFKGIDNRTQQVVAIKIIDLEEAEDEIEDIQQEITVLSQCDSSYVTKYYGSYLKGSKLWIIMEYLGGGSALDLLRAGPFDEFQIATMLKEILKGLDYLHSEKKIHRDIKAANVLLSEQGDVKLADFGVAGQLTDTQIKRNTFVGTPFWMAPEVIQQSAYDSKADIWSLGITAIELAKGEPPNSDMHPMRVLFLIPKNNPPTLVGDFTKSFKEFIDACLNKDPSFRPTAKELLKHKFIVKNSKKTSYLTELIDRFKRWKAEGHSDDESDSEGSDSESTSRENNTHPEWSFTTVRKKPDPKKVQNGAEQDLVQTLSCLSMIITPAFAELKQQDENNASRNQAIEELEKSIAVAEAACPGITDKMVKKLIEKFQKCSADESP

SMILES | inhibition [1] [%] | inhibition [2] [%] | inhibition [3] [%] | inhibition [4] [%] | inhibition [5] [%] | inhibition [6] [%] | inhibition [7] [%] | inhibition [8] [%] | inhibition [9] [%] | inhibition [10] [%] | inhibition [11] [%] | inhibition [12] [%] | inhibition [13] [%] | inhibition [14] [%] | inhibition [15] [%] | inhibition [16] [%] | inhibition [17] [%] | inhibition [18] [%] | inhibition [19] [%] | inhibition [20] [%]
Cc1cccc2c1NC(=O)/C2=N\Nc1ccc(S(N)(=O)=O)cc1 | 8.68 | 3.31 | 7.09 | 2.56 | 12.1 | 3.27 | 4.33 | 0.93 | 0.8 | 10.1 | 48.9 | 2.57 | 1.95 | 7.44 | 34.6 | 6.81 | 24.4 | 7.49 | 15.2 | -2.65
NS(=O)(=O)c1ccc(Nc2ncc(-c3ccccc3)o2)cc1 | 67.2 | 5.18 | 24.7 | 6.57 | 54.5 | 5.53 | 11.7 | 1.1 | 8.73 | 12.4 | 58.6 | 2.3 | 2.12 | 8.89 | 41.9 | 6.4 | 10.2 | 7.3 | 8.38 | -1.93
Fc1ccc(-c2cc(-c3c[nH]nc3-c3ccccn3)ccn2)cc1 | 4.79 | 2.48 | 5.17 | -0.57 | -4.87 | 6.15 | 11.2 | -0.05 | 1.6 | 13.7 | 59.6 | 5.25 | 3.85 | 10.7 | 44.4 | 4.5 | 6.92 | 6.43 | 7.79 | -0.73
N#Cc1c(NC(=O)CN2CCOCC2)sc2c1CCCC2 | 8.53 | 4.66 | 10.7 | 2.31 | -1.84 | 5.94 | 6.99 | 1.71 | 2.67 | 10.5 | 8.62 | 6.12 | 5.95 | 6.83 | 6.87 | 5.59 | 8.28 | 4.7 | 8.26 | -1.62
NC(=O)c1sc(-n2cnc3ccc(C(F)(F)F)cc32)cc1OCc1ccccc1Br | 5.5 | 2.77 | 5.43 | -0.7 | -6.73 | 9.21 | 26 | 0.79 | 8.19 | 4.62 | 10.4 | 4.95 | 5.45 | 4.02 | 11 | 2.27 | 3.83 | 3.43 | 4.74 | -0.65
COc1cccc(-c2c[nH]c3c(N/N=C/c4ccncc4)ncnc23)c1 | 37.7 | 9.33 | 55.4 | 13.2 | 90.2 | 8.9 | 35.4 | 3.34 | 11.9 | 26 | 74.5 | 1.76 | 6.21 | 17.5 | 61.9 | 5.59 | 15.2 | 4.97 | 13.2 | 2.3
Nc1ncc(-c2cccc(S(N)(=O)=O)c2)c2scc(-c3ccc(F)c(Cl)c3)c12 | 5.8 | 2.25 | 14.7 | 4.24 | 24.6 | 8.9 | 24.7 | 6.47 | 31.4 | 78.5 | 92.6 | 3.89 | 6.87 | 70.9 | 91.6 | 4.66 | 6.44 | 7.02 | 6.15 | -0.08
CCCN(CCS(C)(=O)=O)Cc1ccc(-c2ccc3ncnc(Nc4ccc(OCc5cccc(F)c5)c(Cl)c4)c3c2)o1 | 11.8 | 3.11 | 8.39 | 1.17 | 5.04 | 2.22 | 5.54 | 0.84 | 2.9 | 1.66 | 11.1 | 1.53 | 1.76 | 2.96 | 7.61 | 2.67 | 4.13 | 0.87 | 2.11 | 0.58
c1ccc(-c2nc3n(c2-c2ccc4c(c2)OCO4)CCC3)nc1 | 2.32 | 1.52 | 2.28 | 0.37 | -3.23 | -0.05 | 3.42 | 2.19 | 2.78 | 2.84 | 6.59 | 1.98 | 1.68 | 3.49 | 6.24 | 0.85 | 1.63 | 1.29 | 1.9 | 0.34
FC(F)(F)c1cccc(-c2nn3ncccc3c2-c2ccnc(Nc3ccc4c(c3)OCCO4)n2)c1 | 24.7 | 4.28 | 12.4 | 1.81 | 19.9 | 3.84 | 19.8 | 1.35 | 12.2 | 7.12 | 58.1 | 2.31 | 4.08 | 9.69 | 55.8 | 4.33 | 6.24 | 5.41 | 4.99 | -0.12
COc1ccc2c(-c3ccnc(Nc4cccc(OC(F)(F)F)c4)n3)cnn2n1 | 33.9 | 5.14 | 28.8 | 2.02 | 56.9 | 4.75 | 10.6 | 0.05 | 5.46 | 4.63 | 11.5 | 6.37 | 6.2 | 5.92 | 10.5 | 8.73 | 9.62 | 9.08 | 9.55 | -1.2
CCN(CC)S(=O)(=O)c1ccc(OC)c(Nc2ncc(-c3ccccc3)o2)c1 | 13.9 | 1.33 | 4.64 | 2.12 | -4.34 | 2.55 | 8.37 | 1.18 | 1.77 | 2.08 | 7.43 | -0.08 | 0.32 | 4.58 | 7.11 | 6.37 | 11 | 7 | 9.26 | 0.95
COc1cc(N2CCN(C(C)C)CC2)ccc1Nc1nc(Nc2ccc(F)cc2C(N)=O)c2cc[nH]c2n1 | 4.58 | 2.99 | 2.23 | 0.8 | 2.67 | 3.31 | 11.8 | 4.5 | 31.1 | 18.1 | 68.1 | 2.21 | 15.6 | 14.2 | 55 | 5.27 | 25.2 | 4.27 | 10.3 | 0.23
